# The supplement of paper PMC10338343
# ± gives the standard deviation.
# Test system: MILI (PIWIL2) piRISC loaded with piRNA #1 (26 nt)
# Test: pre-steady-state target cleavage rate (min^-1); guide: piRNA #1 5'p-UGAGGUAGUAGGUUGUAUAGUAUCCA; MIWI and MILI are mouse PIWI proteins and EfPiwi is from a freshwater sponge; tags in brackets are library labels; higher = faster piRNA-guided slicing of the target
# Conditions: auxiliary factor: 500 nM mouse GTSF1
# Summary of the method: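 Sequencing of uncleaved targets, normalised to depth and to weakly complementary targets, was the readout of this Cleave-'n-Seq assay. A transcribed, DNA-blocked target RNA library (0.1 nM) was mixed with 1 nM active affinity-purified piRISC carrying one synthetic guide, with or without 500 nM GTSF1 partner protein, in HEPES–potassium acetate buffer at 33 °C for 0–8 or 0–960 min. Three trials were pooled, k3 was capped at 0.0001 min^-1, and a burst-and-steady-state fit gave the pre-steady-state cleavage rate.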
row,Sequence,pre-steady-state target cleavage rate
1,GGAGACCUAUGUAUACAACCGUACUACCUCA,0.00758 ± 0.0041
2,GGAGACCUUACUAAAGAACCUACUACCUCA,0.105 ± 0.011
3,GGAGACCUAACAAUACAACGUACUACCUCA,0.00908 ± 0.0045
4,GGAGAGGAUACUAUUCUACCUACUACCUCA,0.179 ± 0.013
5,GGAGACCUAUCUAUACAACCUACAACGUCA,0.0102 ± 0.004
6,GGAGACCUAUGAAUACAAUCUACUACCUCA,0.00544 ± 0.0022
7,GGAGACCUAUGAUUACAACCUAGCUACCUCA,0.00386 ± 0.0032
8,GGAGACCUAUCUAAACAACCUACUACCACA,0.0926 ± 0.013
9,GGAGACGAUACUAUACAACCUACUACCACA,0.185 ± 0.018
10,GGAGACCUAUGAUUACAACCGUACUACCUCA,0.00334 ± 0.0031
11,GGAGAGGAUUCUAUACAACCUACUACGUCA,0.0519 ± 0.0081
12,GGAGACCAUACUAUAGUUCCUACUACCUCA,0.156 ± 0.019
13,GGAGACCUAUGAAUACUACCUACUACGUCA,0.00344 ± 0.0026
14,GGAGACCUAUGAUAUGUUCCUACUACGUGA,< 0.0001
15,GGAGACCUAUGAAUACAACCUACUACCCUCA,0.00533 ± 0.0019
16,GGAGAGGAUUCUAUACAACCUACAACCUCA,0.0904 ± 0.012
17,GGAGUGGAUACUUUUCAACCUACUACCUCA,0.156 ± 0.0072
18,GGAGACCUAUGUAUACAACCUACCACCUCA,0.0347 ± 0.0083
19,GGAGACCUAUCUAUACAACCUACUCACCUCA,0.0886 ± 0.011
20,GGAGACCUAACUAUACAACCUACUGACCUCA,0.163 ± 0.04
21,GGAGACCUAUGAUUACAUCCUACUACGUCA,0.00263 ± 0.0026
22,GGAGACCUAUCUAUACAACCUACUACGAGA,0.0633 ± 0.017
23,GGAGACCUUACUAUUCAACCUACUUCCUCA,0.0623 ± 0.013
24,GGAGACCUUACUAUACAACCUACAAGCUCA,0.103 ± 0.03
25,GGAGACCAUACUAUUCAACCUUCUACCUCA,0.00695 ± 0.0026
26,GGAGACCUUACUAUACAAGGUACUACCUCA,0.0785 ± 0.0094
27,GGAGACCUAUGAUUAUAACCUACUACCUCA,0.00484 ± 0.0026
28,GGAGACCUAUGAUAUGAACCUACUACACUCA,< 0.0001
29,GGAGACCAUACUAUACAAGCUACAACCUCA,0.212 ± 0.022
30,GGAGACCUAUGAUAACAACCUACAUACCUCA,0.00403 ± 0.002
